Measurements taken from PubChem BioAssay (Tox21).
“And” between values parts separate entries of the source, which are not always exact repeats. Identical values can stand only once. Results filed as inconclusive are left out. The source made the active and inactive calls. Unless noted, calls follow the shape of the dose curve; as a rule, active = well fitted curve in the direction sought with a large enough effect in the repeat runs; inconclusive = weak or mixed curves; inactive = no such curve, though single readings can be large; an effect the other way counts as inactive or inconclusive.

How the values were obtained:
[1] = qHTS assay for small molecules that induce genotoxicity in human embryonic kidney cells expressing luciferase-tagged ATAD5 (AID 651632); also: % is scaled to controls: 0 for no effect and ±100 for the full control effect; nearly all actives have a fitted effect of over 15% in size
Method in brief: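 Concentration-response screen for ATAD5 upregulation in HEK293T luciferase reporter cells; 16 hr treatment at 37C, then luminescence after 30 min with Amplite at room temperature.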

[2] = qHTS assay for small molecule agonists of the p53 signaling pathway - cell viability (AID 651633; calls by dose curve; also: nearly all actives have a fitted effect of over 30% in size; also: potency is read from the fitted curve at half-maximal effect)
Method in brief: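 p53RE-bla cells were treated with compound for 16 hours at 37 C. Cytotoxicity was then measured as CellTiter-Glo luminescence after 30 min at room temperature.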

[3] = qHTS assay for small molecules that induce genotoxicity in human embryonic kidney cells expressing luciferase-tagged ATAD5 - cell viability (AID 651634; calls by dose curve; also: nearly all actives have a fitted effect of over 25% in size; also: potency is read from the fitted curve at half-maximal effect)
Method in brief: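 15.5 hr compound or vehicle exposure of HEK293T cells expressing luciferase-tagged ATAD5 at 37C; live-cell protease activity is read by fluorescence after 30 min of CellTiter-Fluor.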

[4] = qHTS assay for small molecule disruptors of the mitochondrial membrane potential - cell viability (AID 720634; calls by dose curve; also: nearly all actives have a fitted effect of over 20% in size; also: potency is read from the fitted curve at half-maximal effect)
Method in brief: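 In this qHTS format, HepG2 cells plated overnight were pinned with compound, incubated 1 hr, and assayed for ATP luminescence with CellTiter-Glo after m-MPI dye addition.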

[5] = qHTS assay for small molecule disruptors of the mitochondrial membrane potential (AID 720635); also: potency is read from the fitted curve at half-maximal effect
Method in brief: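 HepG2 cells exposed to compound 1 hr at 37C, then Mito-MPS dye 30 min. Ratio read of aggregate (540/590 nm) versus monomer (490/535 nm) fluorescence.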

[6] = qHTS assay to test for compound auto fluorescence at 590 nm (red) in HepG2 cells (AID 720674); also: % is scaled to controls: 0 for no effect and ±100 for the full control effect
Method in brief: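 Fluorescence at 590 nm emission following 540 nm excitation was recorded from HepG2 wells one hour after compound transfer, with DMSO-only wells as vehicle and Rose Bengal sodium equivalency as the scale.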

[7] = qHTS assay to test for compound auto fluorescence at 535 nm (green) in HepG2 cells (AID 720675); also: % is scaled to controls: 0 for no effect and ±100 for the full control effect
[8] = qHTS assay to test for compound auto fluorescence at 460 nm (blue) in HEK293 cells (AID 720678); also: % is scaled to controls: 0 for no effect and ±100 for the full control effect
Method in brief: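 Triamterene serves as the blue fluorophore standard. Compound signal at 405/460 nm is read in HEK293 wells (2,000 cells, 10% dialyzed FBS) after overnight treatment at 37C.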

[9] = qHTS assay to test for compound auto fluorescence at 590 nm (red) in HEK293 cells (AID 720679); also: % is scaled to controls: 0 for no effect and ±100 for the full control effect
Method in brief: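 We plated HEK293 cells in 10% dialyzed FBS medium, let them adhere for 4-5 hr, then added 23 nL compound. Overnight at 37C and 5% CO2 preceded fluorescence measurement at 540/590nm.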

[10] = qHTS assay to test for compound auto fluorescence at 460 nm (blue) in HEK293 cell free culture (AID 720681); also: % is scaled to controls: 0 for no effect and ±100 for the full control effect
Method in brief: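 Compounds were added to cell-free DMEM with 10% FBS and fluorescence read directly. The blue channel used 405 nm excitation and 460 nm emission, with triamterene as the reference fluorophore.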

[11] = qHTS assay to test for compound auto fluorescence at 535 nm (green) in HEK293 cell free culture (AID 720682); also: % is scaled to controls: 0 for no effect and ±100 for the full control effect
Method in brief: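 Measurement is a direct plate read of green fluorescence (485 nm in, 535 nm out) after compound addition to serum-supplemented DMEM lacking cells, with fluorescein used to express intensities.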

[12] = qHTS assay to test for compound auto fluorescence at 590 nm (red) in HEK293 cell free culture (AID 720683); also: % is scaled to controls: 0 for no effect and ±100 for the full control effect
Method in brief: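 Cell-free wells of DMEM with 10% FBS received compound, and intrinsic fluorescence was read at excitation/emission 540/590 nm. Values expressed as equivalence to Rose Bengal sodium.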

[13] = qHTS assay to test for compound auto fluorescence at 590 nm (red) in HepG2 cell free culture (AID 720684); also: % is scaled to controls: 0 for no effect and ±100 for the full control effect
Method in brief: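 Rose Bengal sodium served as the reference for red signal. Test compounds were dispensed into serum-containing MEM (10% FBS) without cells, and plates were read at 540/590 nm.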

[14] = qHTS assay to test for compound auto fluorescence at 460 nm (blue) in HepG2 cell free culture (AID 720685); also: % is scaled to controls: 0 for no effect and ±100 for the full control effect
Method in brief: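 Cell-free plates of MEM plus 10% FBS received 23 nL compound or DMSO vehicle; blue-channel (405/460 nm) intensity scored against triamterene as reference fluorophore.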

[15] = qHTS assay to test for compound auto fluorescence at 535 nm (green) in HepG2 cell free culture (AID 720686); also: % is scaled to controls: 0 for no effect and ±100 for the full control effect
[16] = qHTS assay to test for compound auto fluorescence at 460 nm (blue) in HepG2 cells (AID 720687); also: % is scaled to controls: 0 for no effect and ±100 for the full control effect
Method in brief: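 HepG2 cells in MEM with 10% FBS, attached overnight at 37 C, were exposed to compound or DMSO for 1 hr at 37 C, 5% CO2. Blue fluorescence was read at 405/460 nm, with triamterene as reference fluorophore.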

[17] = qHTS assay to test for compound auto fluorescence at 535 nm (green) in HEK293 cells (AID 720680); also: % is scaled to controls: 0 for no effect and ±100 for the full control effect
[18] = target: Glucocorticoid receptor (Homo sapiens) (UniProt P04150); assay: qHTS assay to identify small molecule agonists of the glucocorticoid receptor (GR) signaling pathway (AID 720691; active = well fitted activation curve with a large enough effect in the signal ratio in the repeat runs, not every such curve was filed as active; the % refers to the signal ratio; also: % is scaled to controls: 0 for no effect and ±100 for the full control effect); conditions: GR-bla HeLa, beta-lactamase reporter ratio, 18 h; activation: at 62.4 µM (top of the series)
Glucocorticoid receptor (Homo sapiens), sequence (P04150 whole entry, looked up): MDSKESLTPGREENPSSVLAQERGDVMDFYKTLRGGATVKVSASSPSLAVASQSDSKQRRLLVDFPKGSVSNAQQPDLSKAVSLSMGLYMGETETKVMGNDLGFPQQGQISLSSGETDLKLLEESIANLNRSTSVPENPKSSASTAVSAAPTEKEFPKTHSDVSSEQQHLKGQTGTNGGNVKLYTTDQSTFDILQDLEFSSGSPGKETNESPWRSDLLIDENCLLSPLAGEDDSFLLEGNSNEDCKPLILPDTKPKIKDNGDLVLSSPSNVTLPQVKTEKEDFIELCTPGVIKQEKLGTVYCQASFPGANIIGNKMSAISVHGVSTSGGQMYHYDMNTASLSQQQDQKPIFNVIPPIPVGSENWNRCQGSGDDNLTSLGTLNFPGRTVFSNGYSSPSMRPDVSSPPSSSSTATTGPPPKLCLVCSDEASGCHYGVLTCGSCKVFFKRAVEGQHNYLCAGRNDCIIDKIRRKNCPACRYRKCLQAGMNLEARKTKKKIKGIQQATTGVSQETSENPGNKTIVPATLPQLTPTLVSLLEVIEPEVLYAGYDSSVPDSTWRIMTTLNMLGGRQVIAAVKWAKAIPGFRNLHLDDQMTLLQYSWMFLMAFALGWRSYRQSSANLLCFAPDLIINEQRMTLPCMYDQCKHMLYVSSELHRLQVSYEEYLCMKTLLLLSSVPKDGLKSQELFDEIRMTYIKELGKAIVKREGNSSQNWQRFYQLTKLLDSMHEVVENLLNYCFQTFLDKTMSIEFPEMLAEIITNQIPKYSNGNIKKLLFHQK
Method in brief: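 Measures GR pathway activation through a GRE-beta-lactamase reporter stably integrated in HeLa cells, with 18 h compound treatment at 37 C and fluorescence detection using a FRET substrate.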

[19] = qHTS assay for small molecule agonists of the p53 signaling pathway (AID 651631; calls by dose curve; also: potency is read from the fitted curve at half-maximal effect; nearly all actives have a fitted effect of over 15% in size)
Method in brief: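 Quantitative high-throughput format: 4,000 p53RE-bla HCT-116 cells/well, 5 h pre-incubation, 16 h compound exposure at 37 °C, 2 h room-temperature substrate step, fluorescence intensity measured.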

[20] = target: Glucocorticoid receptor (Homo sapiens) (UniProt P04150); assay: qHTS assay to identify small molecule antagonists of the glucocorticoid receptor (GR) signaling pathway (AID 720692; active = well fitted inhibition curve with a large enough effect in the signal ratio in the repeat runs, not every such curve was filed as active; the % refers to the signal ratio; also: % is scaled to controls: 0 for no effect and ±100 for the full control effect)
Method in brief: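 Tox21 10K library screened in concentration-response for blockade of dexamethasone (5 nM final)-induced GRE-bla reporter activity in HeLa cells; 18 h treatment, fluorescence read.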

CC[C@H]1O[C@]2(CC[C@@H]1C)C[C@@H]1C[C@@H](C/C=C(\C)C[C@@H](C)/C=C/C=C3\CO[C@@H]4[C@H](O)C(C)=C[C@@H](C(=O)O1)[C@]34O)O2
active: Potency [2] 12.1 µM | Potency [3] 54 µM | Potency [4] 68 µM | Potency [5] 21.5 µM
inactive: Potency [1] | Potency [6] | Potency [7] | Potency [8] | Potency [9] | Potency [10] | outcome [11] | Potency [12] | Potency [13] | Potency [14] | Potency [15] | Potency [16]

Cn1cc(C(=O)[C@@H]2CCc3nc[nH]c3C2)c2ccccc21
inactive: Potency [1] | Potency [2] | Potency [3] | Potency [4] | Potency [5] | Potency [6] | Potency [7] | Potency [8] | Potency [9] | outcome [17] | Potency [10] | outcome [11] | Potency [12] | Potency [13] | Potency [14] | Potency [15] | Potency [16] | Potency [18]

C1CCCC1
inactive: Potency [1] | Potency [2] | Potency [3] | Potency [4] | Potency [5] | Potency [6] | Potency [7] | Potency [8] | Potency [9] | outcome [17] | Potency [10] | outcome [11] | Potency [12] | Potency [13] | Potency [14] | Potency [15] | Potency [16]

CCCCC(CC)CN=C(N)NC(N)=NCCCCCCN=C(N)NC(N)=NCC(CC)CCCC (stereo not drawn)
active: Potency [2] 26.6 µM | Potency [3] 26.6 µM | Potency [4] 21.1 µM | Potency [5] 17.6 µM
inactive: Potency [1] | Potency [6] | Potency [7] | Potency [8] | Potency [9] | outcome [17] | Potency [10] | Potency [13] | Potency [14] | Potency [15] | Potency [16]

CCc1cc(Cc2cc(CC)cc(C(C)(C)C)c2O)c(O)c(C(C)(C)C)c1
active: Potency [2] 10.9 µM | Potency [3] 61.1 µM | Potency [5] 0.864 µM
inactive: Potency [1] | Potency [4] | Potency [6] | Potency [7] | Potency [8] | Potency [9] | outcome [17] | Potency [10] | outcome [11] | Potency [12] | Potency [13] | Potency [14] | Potency [15] | Potency [16]

COc1c(C)c2c(c(O)c1C/C=C(\C)CCC(=O)O)C(=O)OC2
inactive: Potency [4] | fluorescence, relative to Rose Bengal [6] 0.0782% [at 18.6 µM] | fluorescence, % of triamterene [8] -0.0265% [at 18.6 µM] | fluorescence, % of fluorescent control [9] 0.167% [at 18.6 µM] | fluorescence, % of fluorescein [17] -0.0651% [at 18.6 µM] | fluorescence, % of fluorescent control [10] -0.004% [at 18.6 µM] | activity change [11] -0.148% [at 18.6 µM] | fluorescence, % of fluorescent control [12] 0.195% [at 18.6 µM] | fluorescence, % of Rose Bengal [13] 0.0127% [at 18.6 µM] | fluorescence, % of fluorescent control [14] 0.227% [at 18.6 µM] | fluorescence, % of fluorescent control [16] -0.0404% [at 18.6 µM]
active: Potency [19] 0.0717 µM | Potency [3] 0.202 µM

CCCCCCCCS(=O)C(C)Cc1ccc2c(c1)OCO2 (stereo not drawn)
inactive: Potency [1] | Potency [2] | Potency [3] | Potency [4] | Potency [5] | Potency [6] | Potency [7] | Potency [8] | Potency [9] | outcome [17] | Potency [10] | Potency [12] | Potency [13] | Potency [14] | Potency [15] | Potency [16] | Potency [18]

C[C@H]1[C@H]2CC[C@H]3[C@@H]4CC=C5C[C@@H](N(C)C)CC[C@]5(C)[C@H]4CC[C@]23CN1C
inactive: Potency [1] | Potency [2] | Potency [3] | Potency [4] | Potency [5] | Potency [6] | Potency [7] | Potency [8] | Potency [9] | outcome [17] | Potency [10] | outcome [11] | Potency [13] | Potency [14] | Potency [15] | Potency [16] | Potency [18] | Potency [20]

CC(C)OC(=O)c1cc2c(OCC(O)CNC(C)(C)C)cccc2[nH]1 (stereo not drawn)
inactive: Potency [1] | Potency [2] | Potency [3] | Potency [4] | Potency [5] | Potency [6] | Potency [7] | Potency [8] | Potency [9] | outcome [17] | Potency [10] | outcome [11] | Potency [12] | Potency [13] | Potency [15] | Potency [16] | Potency [18] | Potency [20]

O=c1cccccc1O
active: Potency [5] 3.93 µM
inactive: Potency [1] | Potency [2] | Potency [3] | Potency [4] | Potency [6] | Potency [7] | Potency [8] | Potency [9] | Potency [10] | outcome [11] | Potency [13] | Potency [14] | Potency [15] | Potency [16] | Potency [18]

O=C(OCC(COC(=O)c1ccccc1)(COC(=O)c1ccccc1)COC(=O)c1ccccc1)c1ccccc1
inactive: Potency [1] | Potency [2] | Potency [3] | Potency [4] | Potency [6] | Potency [7] | Potency [8] | Potency [9] | outcome [17] | Potency [10] | outcome [11] | Potency [12] | Potency [13] | Potency [15] | Potency [16]
active: Potency [5] 3.06 µM

Oc1cccc(-c2c3nc(c(-c4cccc(O)c4)c4ccc([nH]4)c(-c4cccc(O)c4)c4nc(c(-c5cccc(O)c5)c5ccc2[nH]5)CC4)C=C3)c1
inactive: Potency [1] | Potency [4] | Potency [6] | Potency [7] | Potency [8] | Potency [9] | outcome [17] | Potency [10] | outcome [11] | Potency [12] | Potency [13] | Potency [14] | Potency [15] | Potency [16]
active: Potency [2] 9.44 µM | Potency [3] 13.3 µM and 11.9 µM | Potency [5] 26.6 µM
